Only some compounds are listed: those with a hit (about 12% of all), similar ones and a draw of the others.
OTUD3 block = inhibitors of human OTUD3 deubiquitinase | OTU domain-containing protein 3 (Homo sapiens), Q5T2D3 | purified OTUD3, Ub-rhodamine fluorescence, 2 h | inhibition, % at 25 µM | actives 0.7% (n = 47,000) | AID 1645858, 2021
USP28 inh = inhibitors of human USP28 deubiquitinase; Ubiquitin carboxyl-terminal hydrolase 28 (Homo sapiens), Q96RU2; purified USP28, Ub-rhodamine cleavage fluorescence, 30 min; inhibition, % at 25 µM; actives 3% (n = 47,000)
USP17 inh = inhibitors of human USP17 deubiquitinase; actives 6.5% (n = 47,000); purified USP17, Ub-rhodamine cleavage fluorescence, 3 h; inhibition, % at 50 µM
USP30 block = inhibitors of human USP30 deubiquitinase; Ubiquitin carboxyl-terminal hydrolase 30 (Homo sapiens), Q70CQ3; purified USP30, Ub-rhodamine cleavage fluorescence; inhibition, % at 25 µM; actives 5.3% (n = 47,000); AID 1645860, 2021
Active calls of the source: *; i = inactive; nt = no result given. No stated cut-off is given here; in the data, active means inhibition above about 30%; inactive means the rest.

SMILES	OTUD3 block	USP28 inh	USP17 inh	USP30 block
O=C(CCC1CCCCC1)Nc1ccccc1C(=O)N1CCOCC1	29	34*	70*	40*
NC(=O)c1nc(-c2ccccn2)nc2c1[nH]c(=O)n2-c1ccc2c(c1)OCO2	45*	13	43*	43*
COc1cc(C)cc(O)c1C(=O)c1c(OC)cc(O)cc1C(=O)O	7	5	7	11
CCOc1ccc2ccccc2c1C(=O)N1CC(=O)Nc2ccc(C)cc2C1c1ccc(F)cc1 (stereo not drawn)	-1	17	9	43*
CCc1c(Cl)c(O)c(Cl)c(O)c1C(=O)O[C@H]1C(C)O[C@@H](OC/C2=C\C=C\CC(O)/C(C)=C/C(CC)C(O[C@@H]3OC(C)(C)[C@H](O)C(OC(=O)C(C)C)[C@@H]3O)/C(C)=C/C(C)=C/CC(C(C)O)OC2=O)[C@@H](OC)C1O (stereo partly drawn)	32*	85*	2	91*
O=C1N(CC2CC2)c2ccccc2C12CCN(S(=O)(=O)C1CC1)CC2	-5	-5	-7	4
c1ccc(-c2onc3c2CCCC3)cc1	10	35*	9	17
Cc1scc2nc(C(=O)Nc3ccc4c(c3)OCO4)nc(N3CCOCC3)c12	-128	32*	23	19
CC(C)CC(=O)N1CC(C(=O)Nc2ccc(F)cc2)C2(CCOCC2)C1 (stereo not drawn)	16	6	46*	15
c1cc(-c2noc(C3CCCCC3)n2)cc(N2CCOCC2)n1	0	2	4	6
CC(=O)CN1CC2(CCN(Cc3ccccc3F)CC2)COc2ccccc2S1(=O)=O	-175	-202	-137	i
c1cnc(-c2nc(-c3ccc(-c4csc(C5CC5)n4)cc3)no2)cn1	-54	-55	-68	-245
COc1ncccc1CNC(=O)c1ccc2nc[nH]c2c1	3	1	1	6
CCn1c(Cn2cccn2)nc2cc(NC(=O)c3ccc(F)cc3)ccc21	-4	53*	-5	0
O=C1C/C(=C\c2cccc(Br)c2)Cc2ccccc21	22	34*	14	21
COc1ccc(Nc2nc(NCc3ccccc3)nc3c2cnn3C)cc1	-16	-1	32*	28
CCc1ccccc1NC(=O)C(C)n1c(=O)cc(-c2ccccc2)c2c(C)nn(C)c21 (stereo not drawn)	1	-3	-3	13
Cc1ccc(NC(=O)c2cc(=O)n(C)c3c2c(=O)n(C)c(=O)n3C)c(C)c1	13	12	21	61*
COc1ccc(NC(=O)c2cccc(C#N)c2)cc1S(=O)(=O)Nc1ccccc1Cl	-9	-6	0	-4
CCc1cccc2c(C(=O)COc3ccc(C#N)cc3)c[nH]c12	32*	71*	43*	91*
O=C(NCCc1ccc(Cl)cc1)c1cc2ccccc2s1	7	12	13	28
Cc1cccc(OCC(=O)Nc2c(C)nc3scc(C)n3c2=O)c1C	1	9	10	12
CC1CC(=O)N(Cc2ccc([N+](=O)[O-])cc2)c2ccccc2S1(=O)=O (stereo not drawn)	-2	-15	-24	0
COc1cccc(CC(=O)NC2CCN(c3ccc(F)cc3)C2=O)c1 (stereo not drawn)	-13	-8	nt	-36
Cc1ccc(S(=O)(=O)N2CCC(n3cnc4ccc(C)cc4c3=O)CC2)cc1	2	14	18	35*
SMILES	OTUD3 block	USP28 inh	USP17 inh	USP30 block
COc1cc(/C=C/C23NC(=O)CCN2c2ccc(C)cc2C3(C)C)ccc1OCc1ccc(C)cc1 (stereo not drawn)	-189	-217	nt	i
C/C=C/C=C/[C@@H]1Cc2cc(O)cc(O)c2O1	87*	91*	97*	82*
COc1ccc(Cc2nc(-c3ccc4nncn4c3)no2)c(Cl)c1	1	41*	0	5
c1ccc2cc(Sc3ncnc4c3oc3ccccc34)ccc2c1	2	0	5	7
COc1ccc(N2CCN(CC(O)COCc3ccc(Cl)cc3)CC2)cc1 (stereo not drawn)	-4	-14	nt	-52
Cc1cc(C)c(NC(=O)/C=C/c2ccc3ccccc3n2)c(C)c1	-40	-58	34*	-140
O=C(Nc1ccccc1)Nc1cnc2ccc(C(=O)NCc3ccncc3)cn2c1=O	12	10	16	19
O=C(c1cnc2ccccc2n1)N1CCC(S(=O)(=O)c2ccc(-c3ccco3)cc2)CC1	-3	5	44*	-13
COc1ccc2c(c1)c(N1CCCC1=O)c(C(=O)NCc1cccc(OC)c1OC)n2C	5	57*	2	14
O=C(C1CCCN(S(=O)(=O)c2cccs2)C1)N1CCN(c2ccc(F)cc2)CC1 (stereo not drawn)	-11	-6	-17	-21
COc1ccc(N2C(=O)[C@@H]3Cc4c([nH]c5ccccc45)C(C)(C)N3C2=O)c(OC)c1	-12	-21	47*	-22

Screening data deposited in PubChem BioAssay by Buhrlage Lab, Dana-Farber Cancer Institute and Novartis Institutes for BioMedical Research (Cambridge, Mass).
